Measured values taken from ChEMBL document CHEMBL1157539, “Thousands of chemical starting points for antimalarial lead identification” (Nature, 2010).
Values joined by “and” are separate entries in the source; they are usually repeats but may differ in a detail not shown here. Equal values may be shown once.

Assays:
Type in all cases: functional
Plasmodium falciparum [1] = assay: GSK_TCMDC: Inhibition of Plasmodium falciparum 3D7 in whole red blood cells, using parasite LDH activity as an index of growth. Test compounds present at 2uM
Plasmodium falciparum [2] = assay: GSK_TCMDC: Inhibition of Plasmodium falciparum Dd2 in whole red blood cells, using parasite LDH activity as an index of growth. Test compounds present at 2uM
HepG2 = assay: GSK_TCMDC: Percent inhibition of human HepG2 cell line. Test compounds present at 10uM.

SMILES | Inhibition (Plasmodium falciparum [1]) | Inhibition (Plasmodium falciparum [2]) | Inhibition (HepG2)
Oc1cccc(C2CCCN(Cc3cccc4cc[nH]c34)C2)c1 (stereo unspecified) | 100% | 82% | 16%
Br.COC(=O)c1ccc(CC(C)NCC(O)c2cccc(OC(F)(F)F)c2)cc1 (stereo unspecified) | 98% | 67% | 2%
Cc1cccc(N2CCN(Cc3cc(Cl)ccc3O)CC2)c1C.O=C(O)C(=O)O | 96% | 96% | 0%
O=C(NC1CCC(CN2CCC(c3c[nH]c4ccccc34)CC2)CC1)c1cc2cccc([N+](=O)[O-])c2[nH]1 (stereo unspecified) | 100% | 100% | 36%
O=C(C=Cc1ccccc1O)N1CCC(CN2CCC(c3c[nH]c4ccccc34)CC2)CC1 | 98% | 43% | 27%
Br.CC(Cc1ccc(CSC(C)C)cc1)NCC(O)c1cccc(Cl)c1 (stereo unspecified) | 98% | 98% | 11%
OC(CNCc1ccccc1OC(F)F)c1cccc(C(F)(F)F)c1 (stereo unspecified) | 97% | 52% | 2%
CC[C@H]1CN2CC[C@@H]1C[C@H]2[C@H](O)c1cc(-c2cccnc2)nc2ccc(OC)cc12.Cl | 99% | 99% | 20%
COc1ccc(CN2CCN(CCOC(c3ccccc3)c3ccc(Cl)cc3)CC2)c(O)c1 (stereo unspecified) | 99% | 98% | 12%
CC(C)n1ncc2c(C(=O)Nc3ccc(C#N)c(Cl)c3)cc(C3CC3)nc21 | 93% | 15% | 20%
CCCc1cc([C@@H](O)[C@@H]2C[C@@H]3CCN2C[C@@H]3CC)c2ccccc2n1 | 100% | 57% | 9%
COC(=O)c1sccc1NC(=S)NC1CCC(CN2CCC(c3c[nH]c4ccccc34)CC2)CC1 (stereo unspecified) | 97% and 100% | 49% and 54% | 34% and 25%
Cc1[nH]c2ccc(O)cc2c1C1CCN(CC2CCC(NC(=O)/C=C/c3ccc(Cl)c(Cl)c3)CC2)CC1 (stereo unspecified) | 100% | 95% | 19%
Cc1cc(N)nc2ccc(CNCCc3ccccc3Br)cc12.Cl | 100% | 77% | 28%
O=C(/C=C/c1ccccc1Cl)NC1CCC(CN2CCC(c3c[nH]c4ccccc34)CC2)CC1 (stereo unspecified) | 100% and 99% | 51% and 35% | 33% and 41%
CC(Cc1ccc(NC(=O)CCCc2ccccc2)cc1)NCCc1cccc(Cl)c1.Cl (stereo unspecified) | 94% | 3% | 12%
COCC(=O)N(Cc1ccccc1-c1cccc(CNCCc2ccccc2)c1)C1CCN(Cc2ccccc2)CC1.O=C(O)C(F)(F)F | 93% | 36% | 21%
N#Cc1ccc(N(CCCO)Cc2ccccc2C(F)(F)F)cc1C(F)(F)F | 91% | 23% | 7%
CN(c1cc(NC(=O)c2ccc(F)cc2)ccn1)C1CCN(Cc2cccc(C#N)c2)CC1.O=C(O)C(F)(F)F | 97% | 83% | 73%
O=C(/C=C/c1cccs1)NC1CCC(CN2CCC(c3c[nH]c4ccccc34)CC2)CC1 (stereo unspecified) | 82% | 29% | 33%
Brc1cnc(NC2=NCCN2)c(Br)c1.Cl | 99% | 0% | 0%

SMILES | Inhibition (Plasmodium falciparum [1]) | Inhibition (Plasmodium falciparum [2]) | Inhibition (HepG2)
CCCCCSc1cc(O)c(C(CNC)C(C)C)cc1OC.O=C(O)/C=C\C(=O)O (stereo unspecified) | 100% | 99% | 5%
CC1CN=C(Nc2ncc(Cl)cc2Cl)N1.Cl (stereo unspecified) | 99% | 3% | 2%
Br.CC[C@H]1CN2CC[C@H]1C[C@H]2[C@H](O)c1ccnc2ccc(OC)cc12 | 100% | 62% | 0%
Cc1ccc(CC(C)NCC(O)c2cccc([N+](=O)[O-])c2)cc1 (stereo unspecified) | 97% | 85% | 0%
C/C=C1\CN2CC[C@H]1C[C@H]2[C@H](O)c1ccnc2ccc(OC)cc12 | 100% | 45% | 0%
CC[C@H]1CN2CC[C@H]1C[C@H]2[C@H](O)c1cc(N2CCCC(C(=O)N(CC)CC)C2)nc2ccc(OC)cc12 (stereo partly specified) | 100% | 99% | 0%
Br.COC(=O)c1ccc(CC(C)NCC(O)c2cccc(SC(F)(F)F)c2)cc1 (stereo unspecified) | 96% | 72% | 7%
C=Cc1cc(OC)c2c(c1)c(=O)oc1c2cc(OC)c2c(O)ccc([C@H]3O[C@H]([C@H](C)O)[C@H](O)[C@H]3O)c21 | 95% | 41% | 33%
Cl.O=C(c1cc(C(F)(F)F)cc(C(F)(F)F)c1)N1CCC(CCN2CCC3(CC2)C(=O)NCN3c2ccccc2)CC1Cc1ccc(Cl)c(Cl)c1 (stereo unspecified) | 100% | 77% | 19%
COc1cccc(C=CC(=O)NC2CCC(CN3CCC(c4c[nH]c5ccccc45)CC3)CC2)c1OC (stereo unspecified) | 100% | 40% | 37%
O=C(/C=C/c1ccc(Cl)c(Cl)c1)NCC1CCC(CN2CCC(c3c[nH]c4ccccc34)CC2)CC1 (stereo unspecified) | 100% | 93% | 54%
COC(=O)c1ccc(CC(C)NCC(O)c2cccc(Oc3cccc(C(F)(F)F)c3)c2)cc1.Cl (stereo unspecified) | 91% | 73% | 19%
CC[C@H]1CN2CC[C@@H]1C[C@H]2[C@H](O)c1cc(N2CCC(O)(c3ccccc3)CC2)nc2ccc(OC)cc12 | 100% | 98% | 14%
CC(C)C[C@H](Nc1ccc(C#N)c2ccccc12)C(=O)N[C@@H]1CCCc2ccccc21.O=C(O)C(F)(F)F | 99% | 100% | 38%
Cc1ccc(-n2nc(C)c3c2NC(=O)CSC3c2ccsc2)cc1 (stereo unspecified) | 97% | 11% | 0%
COC(=O)c1ccc(CC(C)NCC(O)c2cccc(C(F)(F)F)c2)cc1F.Cl (stereo unspecified) | 82% | 47% | 1%
C1=C(c2c[nH]c3ccccc23)CCN(Cc2ccccc2)C1 | 91% | 80% | 22%
O=C(CSc1ccc(Cl)cc1)NC1CCC(CN2CCC(c3c[nH]c4ccccc34)CC2)CC1 (stereo unspecified) | 95% | 21% | 41%
COC(=O)c1ccc(CC(C)NCC(O)c2cccc(Br)c2)cc1 (stereo unspecified) | 99% | 88% | 0%
COc1ccc(CCNCc2ccc3nc(N)cc(C)c3c2)cc1 | 100% | 86% | 23%
Cc1ccc(CC(C)NCC(O)c2cccc(C(F)(F)F)c2)cc1.O=C(O)/C=C/C(=O)O (stereo unspecified) | 100% | 54% | 5%

SMILES | Inhibition (Plasmodium falciparum [1]) | Inhibition (Plasmodium falciparum [2]) | Inhibition (HepG2)
S=C(NCCc1ccc(Cl)cc1)NC1CCC(CN2CCC(c3c[nH]c4ccccc34)CC2)CC1 (stereo unspecified) | 100% | 84% and 34% | 42% and 37%
CS(=O)(=O)Nc1ccc2[nH]cc(C3CCN(CC4CCC(NC(=O)/C=C/c5ccccc5Cl)CC4)CC3)c2c1 (stereo unspecified) | 96% | 7% | 12%
O=C(NC1CCN(CC2(c3ccc(Cl)cc3)CCC2)CC1)c1cscn1 | 98% | 95% | 0%
CC(Cc1ccc(OCc2ccc(CCN(C)C)cc2)cc1)NCCc1cccc(Cl)c1 (stereo unspecified) | 100% | 78% | 42%
O=C(/C=C/c1ccc(Cl)c(Cl)c1)NC1CCC(CN2CCC(c3c[nH]c4ccccc34)C(O)C2)CC1 (stereo unspecified) | 100% | 87% | 30%
CCCCCc1cc(O)c2c(c1)OC(C)(C)CC2C1=CCN(Cc2cnc3ccccc3c2)CC1.Cl.O (stereo unspecified) | 98% | 98% | 27%
Oc1ccc(CN2CCN(CCOC(c3ccc(F)cc3)c3ccc(F)cc3)CC2)cc1Cl | 96% | 87% | 19%
CN1CC=C(c2c[nH]c3ccc(Br)cc23)CC1 | 88% | 80% | 0%
Cc1ccc(C2(O)CC3CCC(C2)N3C)cc1 (stereo unspecified) | 92% | 16% | 0%
CN1CC=C(c2c[nH]c3ccc(Oc4ccccc4)cc23)CC1.O=C(O)C(=O)O | 98% | 98% | 40%
COC(=O)c1ccc(CC(C)NCC(O)c2cccc(Cl)c2Cl)cc1.Cl (stereo unspecified) | 98% | 98% | 0%
Cc1ccc(CC(C)NCC(O)c2cccc(Cl)c2)cc1F.Cl (stereo unspecified) | 95% | 88% | 1%
Cn1c(C2CC3CCC(C2)N3CC2CCC(NC(=O)/C=C/c3ccc(Cl)c(Cl)c3)CC2)nc2ccccc21 (stereo unspecified) | 100% | 51% | 50%
Cl.NCC(=O)c1cc2c(cc1N)OCCO2 | 89% | 42% | 64%
Cc1cccc2[nH]cc(C3CCN(CC4CCC(NC(=O)/C=C/c5ccc(Cl)c(Cl)c5)CC4)CC3)c12.Cl (stereo unspecified) | 100% | 97% | 88%
CCCN(CC(=O)NCCc1ccccc1)c1ccc(C#N)c2ccccc12.O=C(O)C(F)(F)F | 92% | 39% | 8%
O=C(NCc1ccccc1)c1nn(CCCN2CCC3(CC2)C(=O)NCN3c2ccccc2)cc1-c1ccc(Cl)c(Cl)c1 | 88% | 21% | 6%
COc1ccc(OC)c(C=CC(=O)NC2CCC(CN3CCC(c4c[nH]c5ccccc45)CC3)CC2)c1 (stereo unspecified) | 98% | 62% | 43%
CCN(CC)CCN1C(=O)C(O)(c2ccccc2Cl)c2c1cc(C(N)=O)cc2C(F)(F)F.Cl (stereo unspecified) | 100% | 86% | 16%
CCCc1ccc2c(c1O)CCC(N(CCC)CCC)C2.Cl (stereo unspecified) | 90% | 23% | 0%
